Assay results as given in PubChem BioAssay (Tox21).
Inconclusive results are not listed. A call without a number means that no potency is given here. Calls of active or inactive are those of the source. Calls come from the whole dose curve; as a rule, active = well fitted cell-killing curve with a large enough effect in the repeat runs; inconclusive = weak or mixed curves, or effect the other way; inactive = flat fitted curve, though single readings scatter.

Assay: qHTS assay to identify small molecule that activate the aryl hydrocarbon receptor (AhR) signaling pathway - cell viability counter screen (AID 743086); note: nearly all actives have a fitted effect of over 45% in size
Conditions: HepG2-AhR-luc viability, CellTiter-Fluor, 24 h; series mostly up to 70.3 µM
Text: U.S. Tox21 Program National Center for Advancing Translational Sciences [NCATS] NIH Chemical Genomics Center [NCGC] U.S. Environmental Protection Agency [EPA] National Institutes of Environmental Health Sciences [NIEHS] National Toxicology Program [NTP] U.S. Food and Drug Administration [FDA] Tox21 Assay overview: The Aryl hydrocarbon Receptor (AhR), a member of the family of basic helix-loop-helix transcription factors, is crucial to adaptive responses to environmental changes. AhR mediates cellular responses to environmental pollutants such as aromatic hydrocarbons through induction of phase I and II enzymes but also interacts with other nuclear receptor signaling pathways A cell based HepG2-AhR-luc assay (HG2L7.5c1 cell line, developed by Dr. Michael S. Denison, University of California at Davis) was used to assess the activation of AhR. HepG2 (human hepatocellular carcinoma) cells were stably transfected with an Ah receptor-responsive firefly luciferase reporter gene plasmid containing 20 dioxin responsive elements and luciferase reporter gene. Increased luciferase activity can be used to identify the compounds that induce AhR activation. The cytotoxicity of the compounds screened against the HepG2-AhR-luc cell line was tested in parallel by measuring the cell viability using CellTiter-Fluor assay in the same wells.
Tox21 Assay Protocol Summary: 4000 cells in 5 uL/well were dispensed into white wall/solid bottom 1536-well plates using a Multidrop Combi (Thermo Fisher Scientific Inc., Waltham, MA) dispenser. After the assay plates were incubated at 37C for 5 h, 23 nL of compound or DMSO vehicle was transferred to the assay plates by a pintool station (Kalypsys, San Diego, CA). The plates were incubated at 37C for 24 hr. For cell viability measurement, 1 ul/well of CellTiter-Fluor reagent (Promega, Madison, WI) was added into the assay plates using a Flying Reagent Dispenser (FRD) (Aurora Discovery, CA),and then the assay plates were incubated at 37C for 30 min. The fluorescence intensity in the plates was measured using a ViewLux plate reader (PerkinElmer, Shelton, CT), followed by the addition of 4 uL of ONE-Glo Luciferase Assay reagent (Promega) using an FRD (Aurora Discovery). After the assay plates were incubated at room temperature for 30 min, luminescence intensity was measured using a ViewLux plate reader (Perkin Elmer).
Potency is the fitted concentration of half-maximal effect.

Compound	Potency
C=C(C)C1CC=C(C)C(O)C1 (stereo not given)	inactive
NC(=O)c1ncn([C@@H]2O[C@H](CO)[C@@H](O)[C@H]2O)c1O	inactive
CCCC(=O)O[C@]1(C(=O)CCl)[C@@H](C)C[C@H]2[C@@H]3CCC4=CC(=O)C=C[C@]4(C)[C@@]3(F)C(=O)C[C@@]21C	inactive
Nc1cc(N)cc(C(=O)O)c1	inactive
CC(C)[N+](C)(C)CC(O)COc1cccc2ccccc12 (stereo not given)	inactive
COC(=O)CCCCCCCCC(=O)OC	inactive
C=C(C)C(=O)OCCCCCCCCCCCCCCCCCC	inactive
CC(=O)OC(C)(C)C	inactive
CC(C)(O)Cc1ccccc1	inactive
NC(CS)C(=O)O (stereo not given)	inactive
NC1CCN(c2cccc(Cl)n2)CC1	inactive
NCC[C@H](O)C(=O)N[C@@H]1C[C@H](N)[C@@H](O[C@H]2O[C@H](CN)[C@@H](O)[C@H](O)[C@H]2O)[C@H](O)[C@H]1O[C@H]1O[C@H](CO)[C@@H](O)[C@H](N)[C@H]1O	inactive
CCCCCCCCCCCCCCCCCCOCC(O)CO (stereo not given)	inactive
Cc1nccn1CC1CCc2c(c3ccccc3n2C)C1=O (stereo not given)	inactive
O=C(O)/C=C/c1ccc(Cn2ccnc2)cc1	inactive
C=C[Si](OC)(OC)OC	inactive
CCCCC1CCCCC(=O)O1 (stereo not given)	inactive
N#CC1(O)CCCCC1	inactive
CCC(=O)/C=C/c1ccc(OC)cc1	inactive
Cn1ccc2cc3c(cc21)CCN3C(=O)Nc1cccnc1	inactive

Compound	Potency
COC(=O)C1=C(C)NC(C)=C(C(=O)OCC(C)=O)C1c1ccccc1[N+](=O)[O-] (stereo not given)	29.8 µM (active)
C=CCOCC(O)CS(=O)(=O)O (stereo not given)	inactive
C#CC(C)(O)CC(C)C (stereo not given)	inactive
C=C(C)C(=O)OCCC(C)OC(=O)C(=C)C (stereo not given)	inactive
Cc1onc(-c2ccccc2)c1-c1ccc(S(N)(=O)=O)cc1	inactive
Nc1ccn(C2CO[C@H](CO)O2)c(=O)n1 (stereo not given in full)	inactive
CC/C=C\C#N	inactive
N#CCc1ccccc1[N+](=O)[O-]	inactive
CC12CCC(CC1=O)C2(C)C (stereo not given)	inactive
CN1[C@@H]2CC[C@H]1CC(NC(=O)n1c(=O)[nH]c3ccccc31)C2 (stereo not given in full)	inactive
O=S(=O)(c1cccc2cnccc12)N1CCCNCC1	inactive
CC(C)(O)C(=O)c1ccc(OCCO)cc1	inactive
CN(C)CCOC(c1ccc(Cl)cc1)c1ccccn1 (stereo not given)	inactive
CC(C)c1cccc(C(C)C)c1N	inactive
CC(C)COC(=O)c1ccccc1O	inactive
CCC(=O)Nc1cccc(N)c1	inactive
O=C(O)/C=C/c1ccc(/C=C/C(=O)O)cc1	inactive
CCN1CCCC1CNC(=O)c1cc(S(N)(=O)=O)ccc1OC (stereo not given)	inactive
C/C=C1\C(=O)C[C@H]2[C@@H]3CCC4=CC(=O)CC[C@]4(C)[C@H]3CC[C@]12C	inactive
CCCCCCCCCCCCCCCCCC(=O)OCCCCCCCCCCCCCC(C)C	inactive
